The results in this text go back to PubChem BioAssay AID463173 (ICCB-Longwood Screening Facility, Harvard Medical School, 2010).

Screen size: about 52,000 compounds; about 1,700 (3.3%) were called active. The entries come from a sample that favours actives as a whole. Values without a mark were called inactive. Cut-off read from the data, not from the text of the source: active = survival mostly below about 52% (no sharp cut-off); inactive = mostly above about 56%.

The subject of the test is Wild type. The test is described as follows: S. aureus survival, RN4220 and DeltatarO strains – OD600, teichoic acid synthesis inhibitors, primary screen (AID 463173). The note with it: S. aureus RN4220 wild type/DeltatarO growth, OD600, 18 h, stronger effect = lower value, screened at 18.75 µg/mL (by protocol).
With `CC(=O)c1ccc(S(=O)(=O)N2CCn3cccc3C2c2ccc(F)c(F)c2)cc1` (centres undefined), the survival was 68%. `CC1=C(C(=O)Nc2ccccc2)C(c2ccccc2Cl)n2ncc(C(=O)Nc3cccc(C)c3)c2N1` (centres undefined): the survival is 72%. Turning to `CC(=O)c1ccc(S(=O)(=O)Nc2ccc(-c3cn4c(C)csc4n3)cc2)cc1`, the survival was -6% (active). The result for `CC(C)CCOc1ccccc1Cn1c(=O)sc2ccccc21` reads -1% (active); that for `CCN(CCCNC(=O)CN1N=C(c2ccccc2)CCC1=O)c1cccc(C)c1`, 136%; that for `COc1ccc(N2CCN(c3nc(-c4ccccc4F)nc4ccccc34)CC2)cc1`, 92%. With `CCOC(=O)c1c(NC(=O)/C=C/c2ccc(OCC)cc2)sc2c1CCC2` the figure was 139%.

With `CCCNC(=O)Cn1c(=O)c2cccn2c2cccnc21`, the survival is 89%. The result for `COc1ccc(NC(=O)C(Cc2ccccc2)n2cccc2)c(OC)c1` (centres undefined) reads 78%; that for `Cc1ccc(C)c(N2CCN(Cc3nnc(-c4ccccc4)o3)CC2)c1`, 87%; that for `O=C(NCCCN1CCCCC1)c1[nH]c2ccccc2c1Sc1ccc(Cl)cc1`, -1% (active). The result for `COc1ccccc1C(=O)n1nc(-c2ccccc2)nc1NCc1ccc(Cl)cc1` reads 66%; that for `Cc1cc(C(=O)O)c2c(=O)n(C)c(=O)n(C)c2n1`, 81%; that for `CC1=Nc2cc(C(=O)N3CCC(C)CC3)ccc2Sc2ccc(Cl)cc21`, 81%. With `O=C(O)c1c(-c2ccccc2)oc2ccc(OCc3ccc(Cl)c(Cl)c3)cc12` the figure was 0% (active); with `CCCC12CN3CC(CCC)(CN(C1)C3c1ccc(OC(C)C)cc1)C2=O` (centres undefined), 39%; with `COc1ccc(CCC(=O)NCCc2csc(-c3ccc(C(F)(F)F)cc3)n2)cc1`, 80%. As for `Cc1ccc(NC(=O)CN2C(=O)C(c3ccccc3)=NC23CCCCC3)cc1C`, the survival was 89%. With `Cc1ccc(Cn2c(=O)n(-c3ccc(C)c(C)c3)c(=O)c3c(C)c(C)sc32)cc1` the figure was 46% (active). Take `COc1ccc(CC(=O)NCCS(=O)(=O)N2CCN(c3ccccc3F)CC2)cc1OC`: the survival is 66%. The result for `COc1ccc(CC(=O)Nc2sc3c(c2C(=O)Nc2ccc(C)cc2)CCCCC3)cc1` reads 136%; that for `COc1ccc(OCC(=O)OCc2cc(=O)n3nc(-c4cccs4)sc3n2)cc1`, 87%. With `Cc1ccc(NC(=O)c2cc(S(=O)(=O)NCCC3=CCCCC3)ccc2F)cc1C` the figure was -3% (active). With `Cc1ccccc1C(=O)Nc1sc2c(c1C(=O)N1CCC(C)CC1)CCCC2` the figure was 64%; with `Cc1cccc(OC(C)C(=O)Nc2nonc2-c2ccc(Br)cc2)c1C` (centres undefined), 94%. In the case of `Cc1ccc(OCc2nnc(-c3ccccc3)o2)cc1`, the survival is 77%. Consider `CCC(=O)Nc1nnc(SCCOC)s1`, for which the survival is 120%. With `Cc1ccc(CN2CCC(CNC(=O)Nc3cccc(Cl)c3C)C2)cc1` (centres undefined) the figure was 88%; with `COc1ccc(CNc2nc(-c3ccc(OC)c(OC)c3)cc(C(F)(F)F)n2)cc1`, 27%; with `Cc1ccc(C)c(CN2C(=O)c3ccccc3Sc3ccc(C(=O)NCc4ccco4)cc32)c1`, -1% (active). The result for `Cc1ccc(C(c2sc3nc(-c4ccco4)nn3c2O)N2CCOCC2)cc1` (centres undefined) reads 77%. `Cc1ccc(Cl)cc1NC(=O)Nc1nnc(N(C)Cc2ccccc2)s1`: the survival was 93%. The result for `Cc1nn(-c2ccccc2)c2sc(C(=O)Nc3ccc(Br)cc3)cc12` reads 52%; that for `COc1ccccc1N1CCN(S(=O)(=O)c2c(C)nc3sc(C)c(C)n3c2=O)CC1`, 85%. With `COc1cc2c(cc1OC)C(COc1cc(C)cc(C)c1)N(C(=O)c1ccc(S(=O)(=O)N3CCCC3)cc1)CC2` (centres undefined) the figure was 45%; with `O=C(NCCc1ccccc1)c1cc(-c2cccc(Cl)c2)on1`, 87%. For the molecule `CCc1ccc(OC(C)c2nc(-c3ccc(-n4cccc4)cc3)no2)cc1` (centres undefined), the survival was -4% (active). With `CCc1ccc(CNC(=O)CN2C(=O)CSc3c2c(C)nn3-c2ccccc2)cc1` the figure was 125%.

For the molecule `Cc1ccc(/C=C(\C#N)c2nc(-c3ccc(-c4ccccc4)cc3)cs2)cc1`, the survival was 83%. With `CCn1c2ccccc2c2cc(CN3CCN(Cc4cccc(Cl)c4)CC3)ccc21` the figure was 0% (active); with `COc1ccc(CCNS(=O)(=O)c2ccc(F)c(C(=O)Nc3ccc(Cl)cc3)c2)cc1OC`, 126%. Regarding `CCC1CCCCN1CCCNC(=O)CN1C(=O)c2cccnc2Oc2ccc(Cl)cc21` (centres undefined), the survival was 65%.

Regarding `Cc1ccccc1C(=O)Nc1ccc(C(=O)OCc2cc(=O)n3nc(C(C)C)sc3n2)cc1`, the survival is 65%.

Consider `O=C(Nc1cccc(C(F)(F)F)c1)c1cc(-c2ccc(Cl)cc2)on1`, for which the survival is 83%. Turning to `CCOc1ccc(-n2c(SCC(=O)Nc3cc(C)on3)nc3c([nH]c4ccccc43)c2=O)cc1`, the survival was 69%. With `CC(C)(C)C1CCc2c(sc(NC(=O)c3cccc(Cl)c3)c2C(N)=O)C1` (centres undefined) the figure was 75%.

Take `CCCCCSc1nc2sc3c(c2c(=O)n1-c1ccc(OC)cc1)CCN(C(C)=O)C3`: the survival was -21% (active). With `Cc1oc2ncnc(N3CCOCC3)c2c1C(=O)N1CCN(c2cccc(C(F)(F)F)c2)CC1` the figure was -6% (active); with `COc1ccccc1CNC(=O)CCS(=O)(=O)c1ccc2c(c1)CC(C)N2C(=O)C1CC1` (centres undefined), 0% (active); with `NC(=O)c1ccccc1NC(=O)CSc1nc(N)cc(=O)[nH]1`, 111%. The result for `Fc1cccc(Cl)c1CNc1n[nH]c(-c2ccco2)n1` reads 83%; that for `CCOC(=O)C1NC(=O)CC1c1ccccc1` (centres undefined), 99%; that for `Cc1ccc(C(=O)CSc2nc(-c3ccccc3)nc3c2CCCC3)c(C)c1`, 58%. The result for `COc1ccccc1CNC(=O)CN1C(=O)c2cccnc2Oc2ccccc21` reads 64%; that for `CCOc1ccc(Nc2ncnc3c2cnn3-c2ccc(F)cc2)cc1`, 60%; that for `N#Cc1cc[n+](CC(=O)c2cccs2)cc1`, 102%.

Turning to `O=C(CCC(=O)N1CC2CCCN2c2ccccc21)NCc1cccc(Cl)c1` (centres undefined), the survival was 10% (active). As for `CCS(=O)(=O)c1nc(S(=O)(=O)c2ccc(C)cc2)c(NC(C)c2ccccc2)s1` (centres undefined), the survival was 136%.

For `O=C(COc1ccccc1)NS(=O)(=O)c1ccc(N=NN2CCOCC2)cc1`, the survival is 105%. With `Cc1ccc(N2CCN(Cc3nnc(-c4ccccc4F)o3)CC2)c(C)c1` the figure was 15% (active); with `CCOC(=O)c1c(Nc2ccc(OC)cc2)nnc(-c2ccccc2)c1-c1ccccc1`, 5% (active).

On to `O=c1c(NCCc2ccc(Cl)cc2)nccn1-c1ccccc1`, for which the survival is 14% (active). The result for `CCNC(=O)c1c(NC(=O)c2cc(=O)c3ccc(C)c(C)c3o2)sc2c1CCCC2` reads 85%; that for `Cc1cn2c(=O)c(S(=O)(=O)NCCc3ccc(Cl)cc3)c(C)nc2s1`, 88%; that for `CCOC(=O)c1c(S(=O)(=O)NCC(=O)Nc2cccc(SC)c2)c(C)n(C)c1C`, 70%. With `Cc1ccc(NC(=O)Nc2nc3c(s2)CCCCCC3)cc1C` the figure was 69%; with `COc1cccc(CNc2ccc3c(c2)ncn3C)c1OC`, 121%; with `C=C(C)CSc1nc2sc3c(c2c(=O)n1CCCC)CCCC3`, 0% (active). As to `COc1ccc(N2CCN(C(=O)c3cc4c(=O)n(Cc5cccs5)ccc4nc3C)CC2)cc1`, the survival was 101%. With `Fc1ccc(-c2nc(Nc3cccc(C(F)(F)F)c3)nc3c2COc2ccccc2-3)cc1` the figure was 56%; with `CCOCN(C(=O)Cn1c(C)nc2ccccc21)c1c(C)cccc1CC`, 124%. As for `Cc1ccc(CCNC(=O)CSCc2nc(-c3ccc(C)cc3)oc2C)cc1`, the survival is 27%.

As for `COC(=O)c1ccc(CSc2nc3c([nH]c4ccccc43)c(=O)n2-c2cccc(Cl)c2)o1`, the survival is 71%.

`Cc1ccc(Cn2c(=O)c3ccccc3n3c(-c4ccccc4)nnc23)cc1`: the survival was 91%.

Turning to `Cc1cccc(-c2nc3ccccc3n2Cc2ccccc2)c1`, the survival is 1% (active). The result for `CCOC(=O)c1c(C)[nH]c(C)c1S(=O)(=O)N1CCC(C(=O)NCc2ccc(C)cc2)CC1` reads 71%. Turning to `Cc1ccccc1CNC(=O)c1ccc2c(c1)c(C)c(C)n2C`, the survival was 58%. With `CC1CCCc2sc3nc(SCC(=O)c4ccc(Br)cc4)nc(N)c3c21` (centres undefined) the figure was 66%. The result for `CC(C)c1ccc2oc(-c3ccc(NC(=O)c4cc5ccccc5o4)cc3)nc2c1` reads 61%.

For the molecule `CCNc1nc(NCC)nc(N(n2cnnc2)S(=O)(=O)c2ccc(C)cc2)n1`, the survival is 45%. With `COc1ccc(N2C(=O)CSC23C(=O)N(Cc2ccccc2F)c2ccccc23)cc1Cl` (centres undefined) the figure was 68%; with `Cc1ccc(-c2nnc3ccccc3c2C(=O)Nc2cccc(C(F)(F)F)c2)cc1`, 120%; with `O=C(c1cccs1)N1CCCn2c1nc1ccccc12`, 106%.

`COC(=O)c1c(NC(=O)COc2c(C)ccc(C)c2C)sc2c1CCC(C)C2` (centres undefined): the survival is 11% (active). The result for `Cc1ccccc1CSc1nc2ccsc2c(=O)n1CCC(C)C` reads 74%; that for `CCOc1cccc2sc(NC(=O)c3ccc(S(=O)(=O)N4CCCCC4)cc3)nc12`, 75%. Consider `O=C(CSCc1ccccc1Cl)N/N=C/c1ccc(O)cc1O`, for which the survival is 122%.

With `CCOc1ccc(C(CC(=O)Nc2cc(C)c(Cl)cc2OC)N2Cc3ccccc3C2=O)cc1OC` (centres undefined), the survival is 65%. With `Cc1oc(-c2ccc(Cl)cc2)nc1CN1CCCC(C(=O)NCc2ccccc2)C1` (centres undefined) the figure was 88%.
